Test systems include NCI-H23 lung; NCI-H226 lung; NCI-H460 lung; HOP-92 NSCLC; NCI-H522 lung; A549/ATCC NSCLC; 786-0 renal; COLO 205 colon; DU-145 prostate; K-562 leukemia; MALME-3M melanoma; MDA-MB-231 breast; RXF 393 renal; SF-268 CNS; SF-539 CNS; UACC-257 melanoma; M14 melanoma; SF-295 CNS; HOP-62 NSCLC.
Experiment in all cases: NCI-60 one-dose screen, 48 h (100 = growth as untreated, 0 = no growth, -100 = all killed)
What all share (details): 10 µM

This is part of a sample that, as a whole, favours compounds with a hit. Of some 83,000 tested, about 20% had one in any assay.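 Growth was measured after 48 h exposure to one concentration of compound in 96-well plates. Values under 10 count as active.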 Values without a mark were called inactive. Calls of active or inactive are those of the source.

With `Cc1cn(-c2cccc(NC(=O)c3ccc(C)c(Nc4nccc(-c5cccnc5)n4)c3)c2)cn1`, the growth in the assay with NCI-H23 lung was 32.2%; in the assay with NCI-H226 lung it was -43% (active); with NCI-H460 lung, -13% (active); in the assay with HOP-92 NSCLC, -13% (active); in the assay with NCI-H522 lung it was -17.7% (active); with A549/ATCC NSCLC it was 10.7%. Moreover, the growth is -52.2% (active) in the assay with 786-0 renal; 11% with COLO 205 colon; 13.3% in the assay with DU-145 prostate; -22.5% (active) with K-562 leukemia; 42% in the assay on MALME-3M melanoma; -48.5% (active) in the assay with MDA-MB-231 breast. The growth is -49.5% (active) in the assay with RXF 393 renal; 15.8% with SF-268 CNS; -33.3% (active) in the assay with SF-539 CNS; 29.1% with UACC-257 melanoma; 22.6% in the assay with M14 melanoma.
For `COc1ccc(-c2nn(-c3cccc(Cl)c3)cc2-c2cc(-c3ccccc3)nc(N)n2)cc1`, the growth was 42.2% in the assay with NCI-H23 lung; 69.3% in the assay with NCI-H226 lung; 31.6% in the assay on NCI-H460 lung; 69.2% in the assay on HOP-92 NSCLC; 45.8% with NCI-H522 lung; 61.1% with A549/ATCC NSCLC. In addition, the growth in the assay with 786-0 renal was 60.1%; in the assay on COLO 205 colon, 35.8%; with DU-145 prostate, 95.1%; with K-562 leukemia, -3.82% (active); in the assay with MALME-3M melanoma it was 52.1%; in the assay on MDA-MB-231 breast, 35.1%. For the same molecule, the growth with RXF 393 renal was 56.2%; in the assay on SF-268 CNS, 65.7%; with SF-295 CNS, 55%; in the assay on SF-539 CNS it was 89%; in the assay on UACC-257 melanoma, 81.1%; in the assay on M14 melanoma it was 52.6%.
In the case of `CNC(=O)c1c(I)c(NC(C)=O)c(I)c(C(=O)O)c1I`, the growth was 97.5% in the assay on NCI-H23 lung; 98.8% in the assay with NCI-H226 lung; 109% in the assay with NCI-H460 lung; 92.7% with HOP-92 NSCLC; 105% in the assay on A549/ATCC NSCLC; 127% in the assay on 786-0 renal. For the same molecule, the growth is 118% in the assay on COLO 205 colon; 113% in the assay on DU-145 prostate; 112% in the assay with MALME-3M melanoma; 95.5% with MDA-MB-231 breast; 115% in the assay on RXF 393 renal; 108% with SF-268 CNS. Besides, the growth in the assay on SF-295 CNS was 119%; with SF-539 CNS it was 109%; in the assay on UACC-257 melanoma, 114%.
As to `COc1ccc(C(=O)c2ccccc2CN2C(=O)c3ccccc3C2=O)cc1`, the growth is 91.7% with NCI-H23 lung; 102% in the assay on NCI-H226 lung; 105% in the assay on NCI-H460 lung; 86.7% in the assay on HOP-92 NSCLC; 95.3% in the assay with NCI-H522 lung; 98.9% with A549/ATCC NSCLC. The growth with 786-0 renal was 101%; with COLO 205 colon, 118%; with DU-145 prostate, 110%; with K-562 leukemia it was 96.5%; with MALME-3M melanoma, 98.6%; in the assay with MDA-MB-231 breast it was 109%. Further, the growth in the assay with RXF 393 renal is 107%; in the assay with SF-268 CNS, 102%; with SF-295 CNS, 100%; in the assay on SF-539 CNS it was 108%; with UACC-257 melanoma, 104%; with M14 melanoma it was 104%.
Turning to `N#CC1=CC2CN(Cc3ccccc3)C1C1C(=O)N(c3ccccc3)C(=O)C21` (stereo unspecified), the growth with NCI-H23 lung is 88%; with NCI-H226 lung, 97.7%; in the assay with NCI-H460 lung it was 101%; in the assay on HOP-92 NSCLC it was 108%; in the assay with NCI-H522 lung, 106%; in the assay with A549/ATCC NSCLC, 95.5%. Also, the growth in the assay with 786-0 renal is 102%; with COLO 205 colon, 98.2%; in the assay on DU-145 prostate, 105%; in the assay on K-562 leukemia it was 92.4%; in the assay on MALME-3M melanoma, 111%; in the assay with MDA-MB-231 breast it was 106%. The growth was 103% in the assay on RXF 393 renal; 107% in the assay with SF-268 CNS; 98.7% with SF-295 CNS; 98.5% in the assay on SF-539 CNS; 97.5% with UACC-257 melanoma; 86.4% with M14 melanoma.
As to `CC1=CC2C(C(O)CC3(C)C2CC(C)C32OCOC23COCO3)C2(C)C/C(=C/O)C(=O)C=C12` (stereo unspecified), the growth with NCI-H23 lung was -0.378% (active); in the assay with NCI-H226 lung, 78.4%; in the assay with NCI-H460 lung, 7.96% (active); in the assay on HOP-92 NSCLC, 94.1%; in the assay with NCI-H522 lung it was -26.7% (active); in the assay on A549/ATCC NSCLC, 41.8%. The growth is 58.8% with 786-0 renal; -14.4% (active) with COLO 205 colon; 44.1% with DU-145 prostate; 2.43% (active) in the assay on K-562 leukemia; 15.5% with MALME-3M melanoma; 18% with MDA-MB-231 breast. Further, the growth with RXF 393 renal is 26.1%; in the assay with SF-268 CNS, 24.8%; in the assay with SF-295 CNS, 79.5%; in the assay with SF-539 CNS it was 41.5%; in the assay on UACC-257 melanoma, 78.2%; in the assay with M14 melanoma, 18.7%.
In the case of `O=[N+]([O-])c1ccc(NCSc2ccc(Cl)cc2)cc1`, the growth was 99.4% in the assay with NCI-H23 lung; 112% in the assay with NCI-H226 lung; 109% with HOP-62 NSCLC; 98.2% in the assay on HOP-92 NSCLC; 86.5% in the assay with NCI-H522 lung; 96.3% in the assay with A549/ATCC NSCLC. Further, the growth with 786-0 renal is 93.4%; in the assay with COLO 205 colon, 103%; with DU-145 prostate, 98.3%; in the assay with K-562 leukemia it was 86.9%; with MDA-MB-231 breast it was 94.3%; in the assay with RXF 393 renal, 103%. Moreover, the growth with SF-268 CNS is 94.1%; in the assay on SF-295 CNS it was 105%; in the assay with SF-539 CNS, 99.7%; in the assay on UACC-257 melanoma, 101%; with M14 melanoma, 109%.
With `N#Cc1c(-c2ccc(Cl)cc2)n(O)c2ccccc12`, the growth was -13.5% (active) with NCI-H23 lung; 75.7% in the assay with NCI-H226 lung; 9.12% (active) in the assay with NCI-H460 lung; -8.45% (active) in the assay on HOP-92 NSCLC; 10.7% in the assay on NCI-H522 lung; 26.9% with A549/ATCC NSCLC. In addition, the growth in the assay on 786-0 renal is 8.19% (active); in the assay with COLO 205 colon, 115%; in the assay with DU-145 prostate it was 25.4%; in the assay on K-562 leukemia, 11.6%; with MALME-3M melanoma, 6.37% (active); with MDA-MB-231 breast it was 30.5%. Also, the growth in the assay with RXF 393 renal is 9.91% (active); in the assay with SF-268 CNS, 32.5%; in the assay on SF-295 CNS, 42.1%; in the assay with SF-539 CNS, -10.1% (active); in the assay with UACC-257 melanoma, 47.4%; in the assay on M14 melanoma it was 13.5%.
Turning to `Cc1ccc(C2=NN(c3ccc(S(C)(=O)=O)cc3)C(=O)CC2)cc1`, the growth in the assay on NCI-H23 lung is -19.6% (active); in the assay with NCI-H226 lung, 77.6%; with NCI-H460 lung, 12.8%; with HOP-92 NSCLC, 60.9%; with NCI-H522 lung, -28.5% (active); in the assay with A549/ATCC NSCLC, 36.6%. Besides, the growth with 786-0 renal is 38.3%; with COLO 205 colon it was 4.23% (active); in the assay on DU-145 prostate it was 6.77% (active); in the assay with K-562 leukemia, 11.7%; in the assay with MALME-3M melanoma, 45.5%; in the assay with MDA-MB-231 breast, 47.8%. The growth with RXF 393 renal is 15.4%; with SF-268 CNS, 55.2%; in the assay with SF-539 CNS it was -7.93% (active); with UACC-257 melanoma it was 50.7%; in the assay with M14 melanoma it was 10.2%.
